# Measurements as given in PubChem BioAssay (Tox21).
# Records with an inconclusive call do not appear. A number with no mark means an inactive call. Calls follow the shape of the full dose curve.
# Experiment: qHTS assay for small molecule agonists of the antioxidant response element (ARE) signaling pathway - cell viability counter screen (AID 743203); also: nearly all actives have a fitted effect of over 55% in size
# Conditions: ARE-bla HepG2 viability, CellTiter-Glo luminescence, 16 h; series mostly up to 73.3 µM; viability change, negative = cytotoxic: at the top concentration
# Description: National Center for Advancing Translational Sciences [NCATS]
# NIH Chemical Genomics Center [NCGC]
# U.S. Environmental Protection Agency [EPA]
# National Institutes of Environmental Health Sciences [NIEHS]
# National Toxicology Program [NTP]
# U.S. Food and Drug Administration [FDA]
# Oxidative stress has been implicated in the pathogenesis of a variety of diseases ranging from cancer to neurodegeneration. The antioxidant response element (ARE) signaling pathway plays an important role in the amelioration of oxidative stress. The CellSensor ARE-bla HepG2 cell line (Invitrogen) can be used for analyzing the Nrf2/antioxidant response signaling pathway. Nrf2 (NF-E2-related factor 2) and Nrf1 are transcription factors that bind to AREs and activate these genes. The CellSensor ARE-bla Hep G2 cell line contains a beta-lactamase reporter gene under control of the Antioxidant Response Element (ARE) stably integrated into HepG2 cells. The activation of the report gene under culture conditions can be detected by fluorescence intensity. This cell line has been used to screen the Tox21 10K compound library to identify agonists that induce oxidative stress. The cytotoxicity of the Tox21 compound library against the ARE-bla cell line was tested in parallel by measuring the cell viability using CellTiter-Glo assay (Promega, Madison, WI) in the same wells.
# Tox21 Assay Protocol Summary:
# ARE-bla HepG2 cells were dispensed at 2,000 cells/5 ul/well in 1536-well white wall/solid bottom plates using a Multidrop Combi (ThermoFisher Scientific, Waltham, MA) dispenser. After the assay plates were incubated at 37C/5% CO2 for 5 hrs, 23 nL of compounds dissolved in DMSO, positive controls or DMSO only was transferred to the assay plate by a pintool work station (Kalypsys, San Diego, CA). The plates were incubated at 37C/5% CO2 for 16 hrs, followed by addition of 4 ul/well of CellTiter-Glo reagent into the assay plates using a Flying Reagent Dispenser (Aurora Discovery, San Diego, CA). After 30 min incubation at room temperature, the luminescence intensity in the assay plates was measured using a ViewLux (PerkinElmer, Shelton, CT) plate reader.
# % is scaled to controls: 0 for no effect and ±100 for the full control effect.
row,Compound,"viability change, negative = cytotoxic"
1,O=C(O)Cc1cn(-c2ccccc2)nc1-c1ccc(Cl)cc1,2.1%
2,CCCOC(OCCC)OCCC,11.7%
3,O=C(/N=N/C(=O)OCc1ccccc1)OCc1ccccc1,5.88%
4,CC(C)CCCCOC(=O)c1ccccc1C(=O)OCCCCC(C)C,-7.59%
5,C=CCCCCCCCCCCCC,8.88%
6,C[C@H](CCC(=O)O)[C@H]1CC[C@H]2[C@@H]3C(=O)C[C@@H]4CC(=O)CC[C@]4(C)[C@H]3CC(=O)[C@]12C,15.2%
7,O=C(O)Cc1ccc(Cl)cc1Cl,-0.082%
8,CCCCCCCC/C=C\CCCCCCCC(=O)OCCCC,-3.86% [at 34.3 µM]
9,N[C@@H](COP(=O)(O)O)C(=O)O,-4.87% [at 34.3 µM]
10,CC(C)(C)c1cc(CCC(=O)NN)cc(C(C)(C)C)c1O,-8.01%
11,CCCCCCN,3.18%
12,COC(=O)[C@@H]1[C@H]2C[C@H]3c4[nH]c5ccccc5c4CCN3C[C@@H]2CC[C@@H]1O,-9.83%
13,CCNC(=O)C1CC(C)CCC1C(C)C (stereo not given),1.38%
14,CC(=O)N[C@@H](CCC(=O)O)C(=O)O,12.7%
15,CNC(=O)[C@H]1O[C@@H](n2cnc3c(NCc4cc(Cl)ccc4OCc4cc(C)no4)ncnc32)[C@H](O)[C@@H]1N,-6.43%
16,O=C1c2ccccc2C(=O)c2cc(S(=O)(=O)O)ccc21,-4.8% [at 94.8 µM]
17,COc1ccc(Br)c(C)c1,4.96% [at 94.8 µM]
18,Cc1ccccc1C(=O)Nc1ccc(C(=O)N2CCCC(N(C)C)c3ccccc32)cc1 (stereo not given),11.6%
19,CCOC(=O)c1ccc(OC(=O)CCCCCN=C(N)N)cc1,-17.1%
20,COc1ccc(S(=O)(=O)N2c3ccc(Cl)cc3[C@@](O)(c3ccccc3Cl)[C@H]2C(=O)N2CCC[C@@H]2C(N)=O)cc1OC,0.315%

row,Compound,"viability change, negative = cytotoxic"
1,CO[C@@H]1[C@@H](OC(N)=O)[C@@H](O)[C@H](Oc2ccc3c(O)c(NC(=O)c4ccc(O)c(CC=C(C)C)c4)c(=O)oc3c2C)OC1(C)C,-6.65%
2,Nc1ccc([N+](=O)[O-])c(N)c1,1.66%
3,CCCCCCCCC(=O)Cl,-9.53% [at 94.8 µM]
4,C=C(C)C(=O)OCCNC(C)(C)C,10%
5,CC1(C)S[C@@H]2[C@H](N=CN3CCCCCC3)C(=O)N2[C@H]1C(=O)O,-5.33%
6,CCN1CCc2nc(N)oc2CC1,0.395%
7,OCCC(F)(F)C(F)(F)C(F)(F)C(F)(F)C(F)(F)C(F)(F)C(F)(F)C(F)(F)F,0.176%
8,CCOCCOC(=O)/C=C/c1ccc(OC)cc1,-6.81%
9,COc1ccc2c(c1)C(=O)N(CCc1ccc(S(=O)(=O)NC(=O)NC3CCCCC3)cc1)C(=O)C2(C)C,-0.235%
10,Cc1ccc2c(c1)OCC(=O)CO2,-20.3%
11,CC(C)(C)c1n[nH]c(=S)n(N)c1=O,-1.99%
12,COCCOCCOCCOCCOCCO,2.94%
13,CCN(C)C(=O)Oc1cccc([C@H](C)N(C)C)c1,11.3%
14,CCC(CC)CO,0.311%
15,CC(C)C(=O)OCc1cccc(OC(=O)[C@@H]2N3C(=O)[C@@H](NC(=O)Cc4ccccc4)[C@H]3SC2(C)C)c1,-4.01%
16,CCCN1C[C@H](CSC)C[C@@H]2c3cccc4[nH]cc(c34)C[C@H]21,1.43%
17,CCOC(=O)[C@H](CCc1ccccc1)N[C@@H](C)C(=O)N1C(=O)N(C)C[C@H]1C(=O)O,-5.56%
18,COc1nccnc1NS(=O)(=O)c1ccc(N)cc1,-1.71%
19,COc1ccc(C2CNC(=O)C2)cc1OC1CCCC1 (stereo not given),3.17%
20,CCCCCCCCCCCCCC,11.7%
